High-throughput results from PubChem.
EP2 mod = modulators of human EP2 prostaglandin E2 receptor; EP2-expressing cells, cAMP HTRF FRET, PGE2 co-stimulation; induction, % at 25 µM; hit rate 0.83% among 260,000;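 active = compounds whose cAMP rise, as percent of the full-agonist control response, exceeds 60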;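 also: rat C6 glioma line stably carrying human EP2 under a CMV promoter; the protocol text gives 20 µM as final concentration; 100% = response of wells given 1 µM PGE2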
RAM network inh = inhibitors of the yeast RAM network | S. cerevisiae dse1pr::URA3 reporter, 5-FOA growth OD615, 2 d; analog-sensitive cbk1-as2 kinase mutant strain | inhibition, % at 50 µM | hit rate 1.8% among 190,000;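 active = inhibition above a set limit, 3 SD over mean compound inhibition, cut at about 8.4% in these data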;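 also: 0% = DMSO-only wells with no growth and 100% = 10 µM 1-NA-PP1 full growth; inhibition rescues growth on 5-FOA so higher OD means more RAM inhibition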
PG9 binder = PG9 antibody binding by small molecule | TR-FRET gp120-PG9 antibody binding | inhibition, % at 6.7 µM | hit rate 0.43% among 360,000; in the data active = inhibition above about 8.5%
EP2 antag = blocks the human prostaglandin E2 receptor EP2. inhibition, % at 25 µM. P43116. hit rate 0.52% among 260,000. C6 glioma cells expressing human EP2, cAMP TR-FRET; cells stimulated with saturating PGE2;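 active = percent inhibition above 40 after rounding to a whole number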;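 also: rat C6 glioma host cells with rolipram phosphodiesterase inhibitor present; the protocol text gives 20 µM as final concentration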
SKN-1 block = C. elegans SKN-1 inhibition; C. elegans VP596 Pgst-4::GFP/RFP ratio, acrylamide-induced, 24 h; inhibition, % at 21.8 µM; hit rate 0.49% among 360,000; AID 624304;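 active = interference check ratio from 0.5 to 1.5 plus GFP to RFP signal ratio inhibition reaching or exceeding a fixed threshold, cut at about 30% in these data, passing the limit was not always enough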
Rev-erbA mod = Rev-erb alpha (human) modulation; Rev-erbα–FITC-DNA binding, fluorescence polarization, 90 min; activity, % at 10 µM; hit rate 0.79% among 370,000; P20393; AID 1259318;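 active = activity above about 14%, limit read from the data; passing the limit was not always enough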;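 also: 0% = DMSO wells with 35 nM protein and 100% = DMSO wells with 750 nM protein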
Target sequence (P20393 whole entry, looked up): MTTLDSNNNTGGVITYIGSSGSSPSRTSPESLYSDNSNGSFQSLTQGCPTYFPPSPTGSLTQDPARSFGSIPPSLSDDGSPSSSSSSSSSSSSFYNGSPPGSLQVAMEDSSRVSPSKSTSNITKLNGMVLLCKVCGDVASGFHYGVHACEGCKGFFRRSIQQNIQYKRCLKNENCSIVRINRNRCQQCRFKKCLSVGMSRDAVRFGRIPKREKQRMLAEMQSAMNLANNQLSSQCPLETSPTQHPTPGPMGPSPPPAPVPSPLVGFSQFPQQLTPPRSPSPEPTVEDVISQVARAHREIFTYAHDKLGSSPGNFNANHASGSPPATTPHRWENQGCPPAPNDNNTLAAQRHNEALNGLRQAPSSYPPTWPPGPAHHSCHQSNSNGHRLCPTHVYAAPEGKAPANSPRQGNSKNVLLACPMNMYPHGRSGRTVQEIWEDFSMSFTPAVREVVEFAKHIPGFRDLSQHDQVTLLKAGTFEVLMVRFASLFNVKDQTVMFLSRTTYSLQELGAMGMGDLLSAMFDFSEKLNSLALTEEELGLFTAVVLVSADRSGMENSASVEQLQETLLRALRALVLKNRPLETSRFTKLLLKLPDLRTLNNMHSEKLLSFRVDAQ
EP2 confirm = human EP2 receptor cAMP induction, negative in counter-screens; hit rate 47% among 1,300; shares compounds with EP2 mod; C6 glioma EP2 cells, cAMP HTRF induction; plus low (about EC15) PGE2 agonist; AID 1080; calls only at 20 µM (by protocol);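 active = cAMP induction above 50% in the main assay while under 30% in all four parallel counter assays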;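 also: rat C6 glioma cells stably expressing human EP2 receptor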
* marks the source's active call; other numbers are inactive results; i = inactive; / = not tested or not shown; + = active, no number; ! = not active in a repeat. The list is not random: actives were taken first. Their share in the collection is about 2.9%.

SMILES	EP2 mod	RAM network inh	PG9 binder	EP2 antag	SKN-1 block	Rev-erbA mod	EP2 confirm
CN(C)Cc1ccccc1Sc1cccc2ccccc12	75*	1	0	8	7	0	+
C=C[C@@](C)(O)CCC1C(=C)C[C@H](O)C2C(C)(C)CCCC12C (stereo partly drawn)	79*	/	/	10	/	/	+
O=S1(=O)N=C(N(CCO)/N=C/C=C/c2ccccc2)c2ccccc21	72*	1	-2	10	-2	-1	+
COc1ccccc1Nc1cc(C)nc2c(C)ccc([N+](=O)[O-])c12	80*	2	-4	4	8	3	+
COC(=O)c1ccc(NC(=O)COC(=O)c2cccnc2)cc1	-34	/	/	11	/	/	/
C=CCn1c(SCC(=O)Nc2ccc(OC)cc2OC)nc2ccccc2c1=O	-33	/	/	5	/	/	/
Cc1ccc(S(=O)(=O)NCC(=O)OCN2C(=O)c3ccccc3C2=O)cc1	67*	1	-1	8	/	4	i
CCC1Oc2ccc(C)cc2N(Cc2cccc(C)c2)C1=O (stereo not drawn)	75*	3	2	6	-6	1	+
CCCC(=O)N(CC)c1nnc(-c2ccccc2C)s1	3	/	/	13	/	/	/
CCOC(=O)c1c(NC(=O)c2cccs2)sc(C)c1CC	59	11*	-1	9	3	-2	i
Cc1cc(SCC(=O)c2ccccc2)nc2ccccc12	57	/	/	12	/	/	i
O=c1c2cnn(-c3ccccc3)c2nc(-c2cccs2)n1-c1cccc(Cl)c1	13	-1	-2	0	-3	3	/
Cc1ccc(C)c(N=C2CCCN2Cc2ccccc2)c1C#N	78*	0	-1	2	-2	3	+
CCOc1ccc(-c2nnc3n2N=C(c2ccc(OC)cc2)CS3)cc1	75*	5	2	3	-14	-6	+
O=C(/C=C/c1ccccc1)NC(NC(=S)Nc1cccc(O)c1)C(Cl)(Cl)Cl (stereo not drawn)	-73	6	0	14	20	1	/
Cc1nn(-c2ccccc2)c2sc(-c3nnc(SCCN4CCOCC4)n3C)cc12	-24	/	/	13	/	/	/
O=C(O)CCC(=O)Nc1ccc(CN2CCOCC2)cc1	-3	/	/	13	/	/	/
CCn1c(=NC(=O)c2ccc(S(=O)(=O)N3CCOCC3)cc2)sc2cccc(OC)c21	68*	6	-1	15	25	15	i
Cn1c(=O)c2c(nc(SCC(=O)N3CCc4ccccc4C3)n2C)n(C)c1=O	82*	-1	-1	8	-18	5	i
CCCOP(=O)(OCCC)C(Nc1cccc(C(F)(F)F)c1)c1ccc(C)cc1 (stereo not drawn)	68*	10*	-2	4	19	7	i
Cc1ccc2c(c1)N(S(=O)(=O)c1ccc(F)cc1)C(C(C)(C)C)CO2 (stereo not drawn)	77*	4	-3	9	-21	2	+
S=c1[nH]nc(Cc2ccccc2)n1Cc1ccco1	53	5	1	-1	11	-2	i
CCn1c(COc2ccc(Cl)cc2)nnc1SCC(=O)Nc1ccc2c(c1)OCO2	65*	1	0	9	-11	-2	i
CC(C)CCn1c(-c2nonc2N)nc2ccccc21	70*	10*	-2	11	-9	6	i
COc1ccccc1NC(=O)C1=C(C)NC2=C(C(=O)CC(C)(C)C2)C1c1cccc(Cl)c1Cl (stereo not drawn)	6	/	/	15	/	/	/
CS(=O)(=O)N(CC(O)CON=C1c2ccccc2-c2ccccc21)c1ccc(F)cc1 (stereo not drawn)	-24	3	-2	-5	-8	1	/
Cn1c(CNc2ccc(F)cc2)nnc1SCC(=O)NNC(=O)Cc1ccccc1	51	7	0	8	5	-3	i
COc1ccc(/C(O)=C2/C(=O)C(=O)N(CCCN(C)C)C2c2ccccc2)cc1Cl (stereo not drawn)	16	0	/	16	/	/	/
COc1ccc(C(=O)/C=C/c2ccc(F)cc2)c(OC(=O)c2ccc([N+](=O)[O-])cc2)c1	14	2	-1	9	5	0	/
